Laboratory results published in PubChem BioAssay (NCATS).
Records with an inconclusive call do not appear. Where a call stands in place of a potency, no number is given. The source made the active and inactive calls. The call rests on the fitted dose curve; in most records, active means well fitted curve in the direction sought with a large enough effect; inconclusive means small, poorly fitted or top-dose-only effect, or another doubt; inactive means no such curve, though single readings can be large; an effect the other way counts as inactive or inconclusive.

Columns and labels:
[1] = qHTS of pediatric cancer cell lines to identify multiple opportunities for drug repurposing: Primary screen for TC32 cells (AID 1347089); further: nearly all actives have a fitted effect of over 60% in size
Summary of the method: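 Luminescent CellTiter-Glo read-out of metabolically active TC32 cells after 48 h compound exposure. Primary: MIPE 11-point, 0.78 nM–46 µM; NPC 8-point, 0.59 nM–46 µM. Confirmatory: 11-point dilutions.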

[2] = qHTS of pediatric cancer cell lines to identify multiple opportunities for drug repurposing: Primary screen for DAOY cells (AID 1347090); further: nearly all actives have a fitted effect of over 55% in size
Summary of the method: (§1)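 Eight- or eleven-point concentration series, 48 h treatment at 37 degrees C in growth media; readout CellTiter-Glo luminescence. Potency and efficacy were taken from the concentration-response curves.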

[3] = qHTS of pediatric cancer cell lines to identify multiple opportunities for drug repurposing: Primary screen for SJ-GBM2 cells (AID 1347091)
Summary of the method: as §1

[4] = qHTS of pediatric cancer cell lines to identify multiple opportunities for drug repurposing: Primary screen for A673 cells (AID 1347092); further: nearly all actives have a fitted effect of over 45% in size
Summary of the method: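 A673 cells (500-1,000 cells/well in growth media) were pre-incubated 5 h at 37 degrees C, then exposed to compounds for 48 h. Viability was read as CellTiter-Glo luminescence; concentration-response curves came directly from the primary screen.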

[5] = qHTS of pediatric cancer cell lines to identify multiple opportunities for drug repurposing: Primary screen for SK-N-MC cells (AID 1347093)
Summary of the method: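 Metabolically active cells were quantified by ATP-dependent luminescence (CellTiter-Glo, 15 min at room temperature) following 48 h treatment. Cells had been plated at 500-1,000 per well and settled for 5 h beforehand.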

[6] = qHTS of pediatric cancer cell lines to identify multiple opportunities for drug repurposing: Primary screen for BT-37 cells (AID 1347094)
Summary of the method: (§2)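 Cells seeded at 500-1,000 cells/well in growth media, rested 5 hours at 37 degrees C, 5% CO2, then dosed; MIPE compounds at 11-point (from 0.78 nM) and NPC at 8-point (from 0.59 nM) final concentrations. Viability by CellTiter-Glo luminescence after 48 hours.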

[7] = qHTS of pediatric cancer cell lines to identify multiple opportunities for drug repurposing: Primary screen for NB-EBc1 cells (AID 1347095)
Summary of the method: as §2

[8] = qHTS of pediatric cancer cell lines to identify multiple opportunities for drug repurposing: Primary screen for U-2 OS cells (AID 1347096); further: nearly all actives have a fitted effect of over 50% in size
Summary of the method: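 Cells (500-1,000/well) in growth media were settled 5 h at 37 degrees C, then given compounds for 48 h. Viability was read as CellTiter-Glo luminescence. Primary runs used MIPE at 11 points (0.78 nM-46 µM) and NPC at 8 points (0.59 nM-46 µM); follow-ups used 11 points.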

[9] = qHTS of pediatric cancer cell lines to identify multiple opportunities for drug repurposing: Primary screen for Saos-2 cells (AID 1347097); further: nearly all actives have a fitted effect of over 40% in size
Summary of the method: as §2

[10] = qHTS of pediatric cancer cell lines to identify multiple opportunities for drug repurposing: Primary screen for SK-N-SH cells (AID 1347098); further: nearly all actives have a fitted effect of over 65% in size
Summary of the method: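 Cells (500-1,000/well) rested 5 h, then received compounds for 48 h; metabolically active cells were measured by CellTiter-Glo luminescence. Final concentrations spanned up to 46 µM (MIPE, 11-point) or 0.59 nM-46 µM (NPC, 8-point) in primary screens, 11-point in follow-ups.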
Potency means the concentration at half of the fitted maximal effect.

Compound	Potency [1]	Potency [2]	Potency [3]	Potency [4]	Potency [5]	Potency [6]	Potency [7]	Potency [8]	Potency [9]	Potency [10]
CN1C(=O)C(Cc2c[nH]c3ccccc23)NC1=S (configuration not stated)	inactive	inactive	inactive	inactive	inactive	inactive	inactive	inactive	inactive	inactive
COC(=O)N1CCN(Cc2cccc(NC(=O)Nc3ccc(C)nc3)c2F)CC1	inactive	inactive	inactive	inactive	inactive	inactive	inactive	inactive	inactive	inactive
C[C@]12CCC3=C4CCC(=O)C=C4CC[C@@H]3[C@H]1CC[C@@]2(O)CC#N	inactive	inactive	inactive	inactive	inactive	inactive	inactive	inactive		inactive
CN1CC(=O)N2C(Cc3c([nH]c4ccccc34)[C@H]2c2ccc3c(c2)OCO3)C1=O (some centres not stated)	inactive	inactive	inactive	inactive	inactive	inactive		inactive		
CN(C)CCOc1cc(-c2cn[nH]c2)ccc1NC(=O)C1COc2ccccc2O1 (configuration not stated)	inactive	inactive	inactive		8.33 µM (active)	inactive	inactive	inactive	2.96 µM (active)	10.8 µM (active)
COc1ccnc(CS(=O)c2nc3ccc(OC(F)F)cc3[nH]2)c1OC (configuration not stated)	inactive	inactive	inactive	inactive		inactive	inactive	inactive	inactive	inactive
Cc1ccccc1-n1c(Cn2nc(-c3cccc(O)c3)c3c(N)ncnc32)nc2cccc(C)c2c1=O	inactive	1.18 µM (active)	0.0166 µM (active)		0.0418 µM (active)	0.0544 µM (active)	0.0743 µM (active)		0.059 µM (active)	
N#Cc1c(N(CC(=O)O)CC(=O)O)sc(C(=O)O)c1CC(=O)O	inactive	inactive	inactive	inactive		inactive	inactive	inactive	inactive	inactive
O=C(NCCCCN1CCOCC1)c1cc2ccccc2o1	inactive	inactive	inactive	inactive		inactive	inactive	inactive	inactive	30.4 µM (active)
CCN1CCN(c2ccc(Nc3cc(N(C)C(=O)Nc4c(Cl)c(OC)cc(OC)c4Cl)ncn3)cc2)CC1	inactive	inactive	18.7 µM (active)	inactive			20.9 µM (active)	inactive		inactive
CCCCCCOC(=O)N=C(N)c1ccc(NCc2nc3cc(C(=O)N(CCC(=O)OCC)c4ccccn4)ccc3n2C)cc1	inactive	inactive	18.7 µM (active)	14.8 µM (active)	29.6 µM (active)			inactive		inactive
Cc1cc2nc3c(=O)[nH]c(=O)nc-3n(CC(O)C(O)C(O)CO)c2cc1C (configuration not stated)	inactive	inactive	inactive		29.6 µM (active)	inactive	inactive	inactive	inactive	
C[C@@H]1[C@H](O)[C@@H](C)C=CC=CC=CC=CC=CC=CC=C[C@H](O[C@@H]2O[C@H](C)[C@H](O)[C@H](N)[C@@H]2O)C[C@@H]2O[C@](O)(C[C@@H](O)C[C@@H](O)[C@H](O)CC[C@@H](O)C[C@@H](O)CC(=O)O[C@H]1C)C[C@H](O)[C@@H]2C(=O)O	2.94 µM (active)	inactive	inactive	0.148 µM (active)		inactive		inactive	inactive	
CC[C@H](NC(=O)[C@H](C)NC)C(=O)N1C[C@@H](O)C[C@H]1Cc1c(-c2[nH]c3cc(F)ccc3c2C[C@H]2C[C@H](O)CN2C(=O)[C@H](CC)NC(=O)[C@H](C)NC)[nH]c2cc(F)ccc12	inactive	2.35 µM (active)	0.0469 µM (active)		1.18 µM (active)	0.217 µM (active)	0.418 µM (active)	inactive		
O=C(O)C1=NC(C(=O)O)CC(C=CN2c3cc(O)c(OC4OC(CO)C(O)C(O)C4O)cc3CC2C(=O)O)=C1 (configuration not stated)	inactive	inactive	inactive	inactive		inactive		inactive	inactive	inactive
CCOC(=O)N1c2ccc(C(F)(F)F)cc2[C@@H](N(Cc2cc(C(F)(F)F)cc(C(F)(F)F)c2)C(=O)OC)C[C@H]1CC	inactive	inactive	inactive	inactive			inactive	inactive		
CC1(C)OC2CC3C4CC(F)C5=CC(=O)C=CC5(C)C4C(O)CC3(C)[C@]2(C(=O)CO)O1 (some centres not stated)	inactive	inactive	inactive	inactive		inactive	inactive	inactive	inactive	inactive
O=C1CCCC(=O)C1C(=O)c1ccc(C(F)(F)F)cc1[N+](=O)[O-]	inactive	inactive	inactive	inactive				inactive	inactive	
C[C@H]1COC2=C1C(=O)C(=O)c1c2ccc2c1CCCC2(C)C	inactive	inactive	20.9 µM (active)	inactive				inactive	5.9 µM (active)	inactive

Compound	Potency [1]	Potency [2]	Potency [3]	Potency [4]	Potency [5]	Potency [6]	Potency [7]	Potency [8]	Potency [9]	Potency [10]
CC[C@H](C)C(=O)O[C@H]1C[C@H](O)C=C2C=C[C@H](C)[C@H](CC[C@@H](O)C[C@@H](O)CC(=O)O)[C@H]21	inactive	inactive	inactive	inactive		inactive	inactive	inactive		inactive
Cc1ccc2c(c1)c1c(n2CCc2ccc(C)nc2)CCN(C)C1	inactive	inactive	inactive	inactive		inactive	inactive	inactive	inactive	
CCCCn1c(=O)n(Cc2ccccc2F)c(=O)c2[nH]c(Cc3ccc(NC(C)=O)cc3)nc21	inactive	23.5 µM (active)	inactive		10.5 µM (active)	inactive	inactive	inactive	inactive	27.1 µM (active)
Cc1nc(C(=O)NCC(=O)O)c(O)c2ccc(Oc3ccccc3)cc12	inactive	inactive	inactive	inactive		inactive		inactive		inactive
Cc1nc2c([nH]1)CCN(C(=O)c1ccc(NC(=O)c3ccccc3-c3ccccc3)cc1)c1ccccc1-2	inactive	inactive	inactive	inactive		inactive	inactive	inactive	inactive	inactive
CC[C@H](C=C[C@@H](C)[C@H]1CC[C@H]2[C@@H]3CC=C4C[C@@H](O)CC[C@]4(C)[C@@H]3CC[C@]12C)C(C)C	inactive	inactive	inactive	inactive		inactive	inactive	inactive	inactive	inactive
CO[C@H]1O[C@@H]2O[C@@]3(C)CC[C@@H]4[C@@H](C)CC[C@@H]([C@H]1C)[C@@]24OO3	inactive	inactive	inactive	inactive	5.26 µM (active)			inactive		inactive
CC(C)CN(C[C@@H](O)[C@H](Cc1ccccc1)NC(=O)O[C@H]1CO[C@H]2OCC[C@H]21)S(=O)(=O)c1ccc(N)cc1	inactive	14.8 µM (active)	inactive	5.9 µM (active)	2.35 µM (active)				20.9 µM (active)	inactive
O[C@@H](COc1cccc2ncccc12)CN1CCN(C2c3ccccc3[C@@H]3[C@H](c4ccccc42)C3(F)F)CC1 (some centres not stated)	inactive	11.8 µM (active)	3.35 µM (active)	14.8 µM (active)			4.73 µM (active)			15.2 µM (active)
CC(C)C[C@@H](N)[C@H](O)C(=O)N[C@H](C(=O)N[C@H](C(=O)N[C@@H](CC(=O)O)C(=O)O)C(C)C)C(C)C	inactive	inactive	inactive	inactive		inactive	inactive	inactive	inactive	24.1 µM (active)
COC(=O)[C@H](c1ccccc1Cl)N1CCc2sccc2C1	inactive	inactive	inactive	1.48 µM (active)			inactive			
CCCCC[C@H](O)C=C[C@H]1[C@H](O)CC(=O)[C@H]1CC=CCCCC(=O)O	inactive	inactive	inactive	inactive			inactive	inactive		inactive
COc1ccc2c(c1)CC[C@H]1[C@@H]2CC[C@]2(C)[C@@H](NCCCCCCN3C(=O)C=CC3=O)CC[C@H]12	inactive	inactive	inactive		inactive	inactive	inactive			
C=C[C@@H]1CN2CCC1C[C@@H]2C(O)c1ccnc2ccc(OC)cc12 (some centres not stated)	inactive	inactive	inactive	inactive		inactive		inactive		inactive
CCC=CC[C@H]1C(=O)CC[C@@H]1CC(=O)OC	inactive	inactive	inactive		inactive	inactive	inactive		inactive	19.2 µM (active)
Cc1ccc(NC(=O)Nc2cc(C(F)(F)F)ccc2F)cc1Nc1ccc2c(c1)NC(=O)C2=Cc1ccc[nH]1	inactive	14.8 µM (active)	10.5 µM (active)	7.43 µM (active)		24.3 µM (active)	11.8 µM (active)	23.5 µM (active)	20.9 µM (active)	30.4 µM (active)
CS(=O)(=O)c1ccc(C2=C(c3ccccc3)C(=O)OC2)cc1	inactive	inactive	inactive		inactive	inactive	inactive			
CC[C@H](C)n1cc(C)c2c(C(=O)NCc3c(C)cc(C)[nH]c3=O)cc(-c3ccc(N4CCNCC4)nc3)cc21	inactive	11.8 µM (active)	inactive		0.59 µM (active)	19.3 µM (active)	inactive	inactive	18.7 µM (active)	6.07 µM (active)
FC(F)(F)c1ccc(C=Cc2nc(COc3ccc(CCCCn4ccnn4)cc3)co2)cc1	6.58 µM (active)	0.0187 µM (active)	0.0037 µM (active)		0.0093 µM (active)	0.0109 µM (active)				
